69 sequences from PubChem BioAssay AID1508600 (Functional Genomics Laboratory (NCATS/FGL), 2020) can be followed below.

Hit rate of the full screen: of about 53,000 sequences, about 3,700 (7%) were called active.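 The calls were made as follows: active = gene knockdowns whose robust z-score for IL-1 alpha signal is at least 2 or at most -2, so actives lie on both sides; inactive = the rest.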 Shown is part of a subset that was picked to be rich in actives.

This assay can be described thus: Components of the Cytosolic LPS Sensing Pathway: Gene Identification via Genome-wide siRNA Screen.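 Also: robust z of the log signal after scaling to non-targeting control siRNA wells of the plate.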 The following applies: RAW264.7 macrophages, IL-1a HTRF, actives lie on both sides, screened at 100 nM (by protocol), cells primed 5 h with Pam3CSK4 first. The gist of the method: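 RAW264.7 mouse macrophages reverse-transfected with single siRNAs (100 nM final) for 48h, primed with Pam3CSK4 for 5 hours, then transfected with LipidA for 24 hour. Supernatant IL-1a read by HTRF; values normalized to negative-control median, log-transformed robust z-scores.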
Regarding GCGAGACAAUUGUUAUUGATT against Zmym2, the z-score was -1.05 (inactive). With GGCCAUGGAAGCUGUUGCUTT against Pgam2, the z-score was -0.264 (inactive). The value for GGACAGAUGAUGAAGUUGUTT against Hsp90b1 was -2.24 (active); that for GGUUCAGUCAAGAAUUGCUTT against Clec4e was 1.68 (inactive). Next, GCUGUCGAUAGAAAAAAUCTT against Scml2: 0.566 (inactive); GGGCAAUUUGUUCGACCCATT against Abca2: -0.14 (inactive); GGGCCUGGAAAACAUUGACTT against Ndufa1: -0.316 (inactive). The value for CCCAGUGUCAUUCAGUAUUTT against Phactr3 was 2.13 (active). As for CCUUCAACACCAGUUUGGGTT against Olfr1393, the z-score was 0.45 (inactive).

Take GGUAGAAGAAUGCAUAAUGTT against Sema3e: the z-score was 0.82 (inactive). For the sequence CCGUUUACGGCCACUAACUTT against Phkg2, the z-score is 3.68 (active). The value for GGAAGACCUAAACAACGGCTT against Dusp10 was -1.55 (inactive); that for CCCUCUUUACCAGUAUUACTT against Pla2g5 was 0.287 (inactive). On to GCCCAAAAAGGAAUUAAUUTT against Pak3, for which the z-score was -0.176 (inactive). As to CGAACAAGCCAUGUUUACATT against Gvin1, the z-score is 0.811 (inactive). Next, GGUGGAGGAACGAAAGUUUTT against Ribc1: 0.625 (inactive). For GGCUUUAUCAGAUCCAACCTT against Tmem108, the z-score was 2.47 (active).

Regarding CGGUAUUUCAUCCUGGAUATT against Plekha1, the z-score is 0.403 (inactive).

As for CUUAAAGGAAUCCUGGUGGTT against Fam169b, the z-score was 0.0229 (inactive). Take GGACAUGACUCUAAAAAAATT against Slc44a3: the z-score is 4.43 (active). Take GCAAACUGUCCUAUCUUGGTT against Cacna1d: the z-score is 0.84 (inactive). The value for GGCAAACCUGCUUCUGCUATT against Prss52 was -1.27 (inactive); that for CCACAAAACUAAGACACCUTT against P2ry6 was 0.587 (inactive). As for GGACAUCGUGCUCUAUCUCTT against Nrarp, the z-score is -1.07 (inactive). As for GGAGAUGAUUGACCGGCUATT against Epc1, the z-score is -1.03 (inactive). The value for GGUUCAGAUGUCUGAUAAATT against Mrm3 was 1.43 (inactive); that for GCUUUCCGGAAUACGAGCUTT against Snapc3 was -0.638 (inactive). Next, GCUUAAGGGAUAACAUAUUTT against Svs2: -0.756 (inactive). The value for GGAAUGAAAAACCUACAUGTT against Cxcl13 was 0.453 (inactive).

Consider GAGGGUGUGCAUUCUUCUATT against Olfr1242, for which the z-score was -0.766 (inactive). Next, GGAUCGAGACAAGGCCAAATT against Fes: 3.22 (active); GCACAUGGGAGACUAUGAATT against Necab2: -1.14 (inactive); GGUCUCCACUGAGGACUGUTT against Ndufa2: 0.284 (inactive). The value for GGGCCUGGAUUACUUACACTT against Srpk1 was 4.83 (active); that for GGGUUCAGGAGAACUAACUTT against Tmem40 was -1.92 (inactive). Consider GGUUUUAUUUGGGAUUAGCTT against Arfgap2, for which the z-score was 0.327 (inactive). On to GGAAAUGAUCUCUUUUGGATT against Bbs2, for which the z-score was -0.734 (inactive). The value for GGACCAUGGAUAUUUAAAGTT against Mafk was -0.297 (inactive); that for GGCUUAAGGACAAGAAGAUTT against Gsn was -0.747 (inactive); that for CCUGUGAAUUCAUCGUUCATT against Vps26c was 2.34 (active). The value for CGACAGUGAAUGCGCUAAGTT against Slc7a9 was -0.218 (inactive). The value for GCCACUCAAAGUUCGAAGGTT against Tmem51 was -0.515 (inactive).

Consider GGAAGAGUGUCUAAAUGUATT against Cbwd1, for which the z-score was 0.849 (inactive). Next, GGUCCUCUGGUUCAACAUUTT against Olfr638: -0.405 (inactive).

Consider GGCCUGAACUUUUUAUUGATT against Olfr533, for which the z-score was -2.19 (active).

With GCACAUUGGGAUAGCUGCATT against Trim65, the z-score is 1.48 (inactive).

As to GGCAGAAACAGUCCUUGUUTT against Gfra4, the z-score was -1.54 (inactive). As to GGCAAACAUCUGUAUCUAUTT against Golph3, the z-score was -0.571 (inactive). Next, GCGGGAGAAGCUAAUGAAATT against Ndufs5: 2.21 (active); GGUUCCUACACGAAAGGAUTT against Eif2b4: 0.14 (inactive); GCAUAAGCCACACCCUCUGTT against Cops7a: 1.03 (inactive). The value for GGCAGCCCUUUUGCUAAGATT against Neurod1 was -0.0737 (inactive). Next, CCAAUCCAAACGAAGUUAATT against Rgs9: -0.977 (inactive); GGACUCUGAUCUCUAUCAGTT against Tac2: -0.357 (inactive); GCUGCUAUCCAGAAGGUAUTT against Egr2: -2.04 (active). For the sequence GCGGGACUUUAUCUCAUCCTT against Mfsd4b1, the z-score is -0.815 (inactive). Next, GGUGAUGCGAUCUUCUUUATT against Anxa10: 1.76 (inactive). Consider GGCCUCGAACAGUUUAUUATT against Snx12, for which the z-score was 0.471 (inactive). The value for GGAGAUAAAGUCUUAUCACTT against Misp was -2.05 (active); that for GGUACAUAUGUGAUGACCGTT against Cdh4 was -0.289 (inactive); that for CCCUGAACAGGUCAUCUGUTT against Ctps2 was 0.822 (inactive). The value for GGAUAUCACCUUCGAGAUATT against Ankrd7 was -0.0496 (inactive); that for GGACAACACUGUCAAUCAUTT against Olfr922 was -2.39 (active).

Regarding CCCAAUCCUGUCAAUAGUCTT against Gfpt1, the z-score was -0.911 (inactive). Next, CCAUAUCUCAUGAGGAAGGTT against Olfr1368: 1.53 (inactive). Next, GGAGAUUAUUAACUUCACCTT against Hcn3: -0.895 (inactive); GGAAAAAAAACACUGACUGTT against Hoxa5: 1.05 (inactive); GGGUUUUUCAUAAACAAAGTT against Pdcd1lg2: -1.46 (inactive). The value for CGACAAGGAGACCUACAAATT against Itm2b was 0.615 (inactive).
